Rows were chosen to be rich in hits. Some 6.2% of all compounds tested hit in one or more screens of this group.
ATXN2 expr inh: reduces ATXN2 reporter expression in HEK-293 cells; HEK-293 ATXN2-luciferase reporter, luminescence, 24 h; Potency, µM (series often up to 57 µM), hits mostly inhibitors; 360,000 tested, 0.72% active; AID 1745845; further: nearly all actives have a fitted effect of over 55% in size
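ATXN2-luciferase reporter cells (luciferase flanked by upstream and downstream ATXN2 gene portions) were treated 24 h at 37 °C with compounds at up to 57 uM. SteadyGlo luminescence gave expression; GF-AFC fluorescence gave viability.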
ATXN viability: cell viability loss in ATXN counter-screen | 400,000 tested, 0.49% active | Potency, µM (titrated, usually from 56.7 µM), hits mostly cytotoxic | S2 cells (HEK-293 line with an ATXN2-luciferase reporter) viability, CellTiter-Fluor protease fluorescence, 24 h | AID 651635; further: nearly all actives have a fitted effect of over 40% in size
KB-3-1 tox: kills parental KB-3-1 adenocarcinoma cells; 400,000 tested, 1.4% active; AID 1347075; Potency, µM (titrated, usually from 46.1 µM), most hits filed as cytotoxic; KB-3-1 viability, CellTiter-Glo ATP luminescence, 72 h; further: nearly all actives have a fitted effect of over 60% in size
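Parental KB-3-1 adenocarcinoma cells in phenol-red-free DMEM with 10% FBS were pin-treated with compounds at several concentrations, incubated 72 h at 37 °C, and viability read by CellTiter-Glo luminescence; concentration-effect curves were fitted after normalization.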
KB-V1 MDR tox: kills drug-selected multidrug resistant KB-V1 cells; KB-V1 MDR cells viability, CellTiter-Glo, 72 h; Potency, µM (doses to about 46.1 µM), most hits filed as cytotoxic; 400,000 tested, 3.4% active; AID 1347076; further: nearly all actives have a fitted effect of over 60% in size
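Cells of the MDR subline KB-V1 are plated, dosed with compound at multiple concentrations, and incubated 72 h at 37 degrees C; CellTiter-Glo is then added and luminescence read after 10 min.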
HT1080-NT tox: kills 2HG-producing HT-1080-NT fibrosarcoma cells; 360,000 tested, 1.6% active; Potency, µM (series often up to 46.1 µM), most hits filed as cytotoxic; HT-1080-NT fibrosarcoma viability, CellTiter-Glo ATP luminescence, 48 h;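 further: NT is the 2HG producing partner of a matched IDH1 knockdown line; nearly all actives have a fitted effect of over 55% in size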
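750 cells/well, RPMI + 5% FBS; 2 h settle, compound pin-transfer, 48 h at 37 degrees C. CellTiter-Glo 10 min RT, luminescence. Normalized to DMSO and media-only wells.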
HT1080 IDH1KD tx: kills HT-1080 cells with IDH1 knockdown; Potency, µM (doses to about 46.1 µM), most hits filed as cytotoxic; 360,000 tested, 2% active; HT-1080 IDH1 knockdown viability, ATP luminescence, 48 h
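IDH1KD HT-1080 cells, 750/well, RPMI + 5% FBS; compound pinned after 2 h settling; 48 h, 37 °C; CellTiter-Glo luminescence; % activity normalised to DMSO and no-cell wells; curves fitted, classed by r2 and efficacy.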
Each line names hits and unclear results; the compound was inactive in the other large screens; ! = a repeat was not active. The call rests on the fitted dose curve; in most records, active means well fitted curve in the direction sought with a large enough effect; inconclusive means small, poorly fitted or top-dose-only effect, or another doubt; inactive means no such curve, though single readings can be large; an effect the other way counts as inactive or inconclusive.

COCCNc1nc(-c2ccccc2CO)c2sc(-c3ccccc3)cc2n1	ATXN viability inconclusive, KB-3-1 tox 5.8µM, KB-V1 MDR tox 20.6µM, HT1080-NT tox inconclusive, HT1080 IDH1KD tx 0.92µM
Cc1c(C(=O)NCc2ccc3c(c2)OCO3)sc(=O)n1Cc1ccc(S(=O)(=O)N(C)C)cc1	KB-3-1 tox inconclusive, KB-V1 MDR tox 2.9µM, HT1080 IDH1KD tx inconclusive
CCOC(=O)CSc1nc(C(C)C)nc2sc(C)c(C)c12	none
CC1CCCN(CC(O)COc2ccc(-c3ccccc3)cc2)C1 (centres undefined)	ATXN2 expr inh inconclusive, ATXN viability inconclusive, KB-3-1 tox inconclusive, HT1080-NT tox 18µM, HT1080 IDH1KD tx inconclusive
Fc1ccc(CNc2nc(-c3ccc(Cl)cc3)cc(C(F)(F)F)n2)cc1	ATXN2 expr inh inconclusive, KB-3-1 tox inconclusive (no result: HT1080-NT tox, HT1080 IDH1KD tx)
CCc1noc(C)c1C(=O)OC(C)C(=O)Nc1ccc2c(c1)OCO2 (centres undefined)	ATXN viability inconclusive
Nc1c(C(=O)NCc2ccco2)c2nc3ccccc3nc2n1CCc1ccccc1F	ATXN2 expr inh inconclusive, KB-3-1 tox inconclusive, KB-V1 MDR tox inconclusive
c1ccc(-c2cc3nc(NCC4CC4)nc(NCC4CCCCC4)c3s2)cc1	ATXN2 expr inh inconclusive, ATXN viability 14.1µM, KB-3-1 tox inconclusive, KB-V1 MDR tox inconclusive, HT1080-NT tox 3.26µM, HT1080 IDH1KD tx 4.61µM
Cc1ccc(-c2csc3n[nH]c(=S)n23)cc1	KB-3-1 tox inconclusive, KB-V1 MDR tox 12µM!
Oc1ccc(/C=N/Nc2nc(-c3ccc(Cl)cc3)cc(C(F)(F)F)n2)cc1	ATXN2 expr inh inconclusive, ATXN viability inconclusive, KB-3-1 tox inconclusive, KB-V1 MDR tox inconclusive, HT1080-NT tox inconclusive, HT1080 IDH1KD tx 16.4µM
Cc1ccc2[nH]c(C(F)(F)F)cc(=O)c2c1	KB-V1 MDR tox inconclusive, HT1080 IDH1KD tx inconclusive
COC(=O)c1cn(CC(C)n2c(=O)c3ccccc3n2Cc2cc(C(C)C)no2)nn1 (centres undefined)	none (no result: ATXN2 expr inh, ATXN viability)
Cc1ccc(Cn2cc(CN3CC(N4CCN(Cc5ccccc5F)CC4)CS3(=O)=O)nn2)cc1 (centres undefined)	KB-3-1 tox inconclusive, KB-V1 MDR tox 10.3µM
c1ccc2c(Nc3nc(N4CCOCC4)c4ccccc4n3)cccc2c1	ATXN2 expr inh inconclusive, KB-3-1 tox inconclusive, KB-V1 MDR tox inconclusive, HT1080-NT tox 21µM, HT1080 IDH1KD tx 15µM
Oc1ccc(/C=N/Nc2cc(N3CCCC3)nc(N3CCCC3)n2)cc1	HT1080-NT tox inconclusive
Cc1cc(-c2nc3cc(F)ccc3s2)ccc1N	KB-3-1 tox inconclusive, KB-V1 MDR tox 18µM
Cn1c(SC/C=C/c2ccccc2)nnc1-c1cccs1	none
Cn1cnnc1Sc1ccc(CN2CCOc3ccc(C4=Cc5ccccc5CC4)cc3C2)o1	none (no result: ATXN2 expr inh, KB-3-1 tox, KB-V1 MDR tox, HT1080-NT tox, HT1080 IDH1KD tx)
CCCCNc1c(-c2cccc(-c3cc(C(C)=O)cs3)c2)nc2cc(C)ccn12	ATXN2 expr inh 22µM, ATXN viability 11µM, KB-3-1 tox inconclusive, HT1080-NT tox inconclusive
CCCCCc1cc(=O)oc2c(C(CCN3CCCC3)c3ccc(N(C)C)cc3)c(OC)cc(OC)c12 (centres undefined)	ATXN2 expr inh inconclusive, ATXN viability 31.6µM, KB-3-1 tox inconclusive
Cc1cccc(C)c1NC(=O)NCCc1c[nH]c2ccccc12	KB-V1 MDR tox inconclusive (no result: HT1080-NT tox, HT1080 IDH1KD tx)
CCOc1ccn(-c2ccc(F)cc2)c(=O)c1C(=O)Nc1ccc(Oc2ccnc(N)c2Cl)c(F)c1	none (no result: ATXN viability, KB-3-1 tox, KB-V1 MDR tox, HT1080-NT tox, HT1080 IDH1KD tx)
Cc1ccc(C(=O)N(Cc2cc3ccc(F)cc3nc2N2CCC(O)CC2)CC2CCCO2)cc1 (centres undefined)	none (no result: ATXN2 expr inh, KB-3-1 tox, KB-V1 MDR tox, HT1080-NT tox, HT1080 IDH1KD tx)
S=C(Nc1ccc2nsnc2c1)NC1CCCCC1	KB-V1 MDR tox 16µM
CCOc1ccc(NC(=S)Nc2ccc3nsnc3c2)cc1	none
C/C(=N\NC(=S)Nc1ccc(F)cc1)C1CC1	HT1080-NT tox 8.91µM, HT1080 IDH1KD tx 11.2µM
CCCS(=O)(=O)NC(=O)C1(C)CCCN(C(=O)c2ccc(F)c(Cl)c2)C1 (centres undefined)	none
O=C(Nc1ccc(N2CCN(C(=O)c3cccs3)CC2)cc1)c1cccc(F)c1	KB-3-1 tox 18µM, KB-V1 MDR tox inconclusive, HT1080 IDH1KD tx inconclusive
COc1cc(F)c(F)c(Nc2ccc(I)cc2F)c1NS(=O)(=O)C1(C[C@H](O)CO)CC1	none (no result: ATXN viability, KB-3-1 tox, KB-V1 MDR tox, HT1080-NT tox, HT1080 IDH1KD tx)
Cc1ccc(Nc2cc(C)nn2-c2nc(C)cc(C)n2)cc1	ATXN2 expr inh inconclusive, KB-3-1 tox inconclusive, HT1080-NT tox inconclusive, HT1080 IDH1KD tx inconclusive
Cc1ccc(S(=O)(=O)Nc2ccccc2CNc2cccc(C)n2)cc1	KB-V1 MDR tox 5.8µM
Cc1nc(NC(=O)c2ccccc2)sc1-c1cc(C(=O)NCCO)nn1Cc1ccccc1	none (no result: ATXN2 expr inh, ATXN viability)

High-throughput results as filed in PubChem BioAssay.
